Results filed as inconclusive are left out. Unmarked numbers belong to inactive results. Activity calls are given as the source filed them. Calls come from the whole dose curve; as a rule, active = well fitted cell-killing curve with a large enough effect; inconclusive = small, poorly fitted or top-dose-only effect; inactive = no such curve, though single readings can be large or run the other way.
Potency is the fitted concentration of half-maximal effect.

The assay is described as follows: Cell Viability - LYMP2-001 (AID 921).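 For activity change, negative = cytotoxic: 0% = DMSO only and full inhibition = tetraoctylammonium bromide control wells.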 Note: nearly all actives have a fitted effect of over 70% in size. Conditions: LYMP2-001 lymphoblastoid cell viability; series mostly up to 92.2 µM; activity change, negative = cytotoxic: at the top concentration. The source says:
NIH Chemical Genomics Center [NCGC]
NIH Molecular Libraries Screening Centers Network [MLSCN]
National Institutes of Environmental Health Sciences [NIEHS]
National Toxicology Program [NTP]
We have developed a 1536-well cell-based assay for quantitative high throughput screening (qHTS) against a number of cell lines to determine in vitro cytotoxicity of small molecules. This particular assay uses a human lymphoblastoid cell line (LYMP2-001) purchased from Coriell Institute for Medical Research.
NCGC Assay Protocol Summary:
The CellTiter-Glo luminescent cell viability assay (Promega) is a homogeneous method to measure the number of viable cells in culture. The end point readout of this assay is based on quantitation of intracellular ATP, an indicator of metabolic activity, using the luciferase reaction. Luciferase catalyzes the oxidation of beetle Luciferin to oxyluciferin and light in the presence of ATP. The luminescent signal is proportional to amount of ATP present.
Using the CellTiter-Glo luminescent cell viability assay, the amount of cellular ATP was measured in the lymphoblastoid cell line with complete culture medium following compound treatment for 24 hours. The assay was performed in opaque white Kalypsys 1536-well plates. In the screen, tetraoctylammonium bromide was used as positive control. Library compounds were measured for their ability to cause acute toxicity in the cell line, as reflected by a decrease in intracellular ATP levels, in a concentration-dependent manner. […] AC50 values were determined from concentration-response data modeled with the standard Hill equation.
qHTS protocol for CellTiter Glo lymphoblastoid cellular assay
[Step] [Parameter] [Value] [Description]
1. Reagent; 5 uL; 2500 lymphoblastoid cells/well
2. Time; 5 hr; 37 C incubation
4. Controls; 23 nL; Tetraoctylammonium bromide 6.4pM to 92 uM
5. Time; 24 hr; 37 C incubation
6. Reagent; 5 uL; CellTiter Glo reagent
7. Time; 30 min; Room Temperature
8. Detection; Luminescence; Viewlux plate reader
Keywords: cell viability, cytotoxicity, lymphoblastoid cell line, luminescence, NTPHTS, NTPHTS_NCGC, NIEHS, DSSTox, MLSMR, MLSCN, NIH Roadmap, qHTS, NCGC
Turning to `CCOc1ccc2nc(N)sc2c1`, the “activity change, negative = cytotoxic” value was -1.55%. With `C1CCCNCC1`, the “activity change, negative = cytotoxic” value was -28.1%. For the molecule `C/C=C/C=C/C=O`, the Potency was 39.8 µM (active). `CC(C)OCC1CO1` (stereo not given): the “activity change, negative = cytotoxic” value was -1.93%.

Turning to `CC(=O)OC1CC(C)OC(C)O1` (stereo not given), the “activity change, negative = cytotoxic” value was -7.15%. The same measure, in the same setting: for `Cc1cccnc1` the value was -6.7%. As to `S=C(NC1CCCCC1)NC1CCCCC1`, the “activity change, negative = cytotoxic” value is -19.5%. For the molecule `NC(=O)Nc1nc2ccccc2[nH]1`, the “activity change, negative = cytotoxic” value is -8.37%. Same read-out and setting: for `CC(=O)CC(=O)Nc1ccccc1` the value was -18.2%; for `O=[N+]([O-])c1cc(N(CCO)CCO)ccc1NCCO`, -34.7%. For the molecule `CCC(Cl)CC(Cl)C(Cl)C(Cl)C(Cl)C(C)Cl` (stereo not given), the “activity change, negative = cytotoxic” value is -23.7%. As to `Oc1ccc(O)c2c(O)cccc12`, the Potency was 50.1 µM (active).

Turning to `CC1=C(/C=C/C(C)=C/C=C/C(C)=C/C=O)C(C)(C)CCC1`, the Potency was 39.8 µM (active). Turning to `O=C(O)c1ccc([N+](=O)[O-])cc1`, the “activity change, negative = cytotoxic” value is -2.62%. On the same count and under the same terms, for `Oc1ccc2c(c1)OCO2` the value was -4.88%. Turning to `CN(C)c1ccc(C(=N)c2ccc(N(C)C)cc2)cc1`, the Potency was 31.6 µM (active).

Consider `CC(=O)OC(C(=O)c1ccccc1)c1ccccc1` (stereo not given), for which the “activity change, negative = cytotoxic” value was -6.53%. With `O=[N+]([O-])c1cccc(I)c1`, the “activity change, negative = cytotoxic” value was -0.958%. On to `CC(CCC(=O)O)(c1ccc(O)cc1)c1ccc(O)cc1`, for which the “activity change, negative = cytotoxic” value was -8.69%.

With `CC(=O)c1ccc(Cl)c(Cl)c1Cl`, the “activity change, negative = cytotoxic” value is -0.181%. Turning to `Cc1ccc(O)c(N)c1`, the Potency is 50.1 µM (active). In the case of `C[Si](C)(C)Cl`, the “activity change, negative = cytotoxic” value is -9.03%. Take `NC(=O)c1ccc([N+](=O)[O-])cc1`: the “activity change, negative = cytotoxic” value is -13.6%. The same measure, in the same setting: the result for `c1ccc2ncccc2c1` reads -8.7%; that for `c1c[nH]cn1`, -3.96%; that for `C=CC1CO1` (stereo not given), -7.03%.

For `c1cc2c3c(c1)ccc1cccc(c13)C2`, the “activity change, negative = cytotoxic” value was -22%. Still for that read-out and setting: the result for `COc1ccc(C)cc1N` reads -10.5%; that for `O=C(Cl)c1ccc([N+](=O)[O-])cc1`, -11%; that for `Cc1ccc2ccc3cccc4ccc1c2c34`, -11.4%. With `COc1cc(-c2ccc(N=C=O)c(OC)c2)ccc1N=C=O`, the “activity change, negative = cytotoxic” value is -2.35%.

Regarding `C=Cc1cccc(C)c1`, the “activity change, negative = cytotoxic” value is -20.3%.

For `OCC(CBr)(CBr)CBr`, the “activity change, negative = cytotoxic” value is -3.43%.

With `Cc1cc2nc(N)sc2cc1C`, the “activity change, negative = cytotoxic” value is -38.1%. For the molecule `C=C1CC[C@H](O)C/C1=C/C=C1\CCC[C@]2(C)[C@@H]([C@H](C)CCCC(C)C)CC[C@@H]12`, the Potency was 39.8 µM (active). Consider `Brc1ccc(-c2ccccc2)cc1`, for which the “activity change, negative = cytotoxic” value is 3.12%. Still for that read-out and setting: for `OCC(CO)(CBr)CBr` the value was -12.9%. Turning to `CCN(CC)c1ccc2c(C)cc(=O)oc2c1`, the “activity change, negative = cytotoxic” value is -5.32%.

As to `Oc1cc(Cl)cc(Cl)c1Cl`, the “activity change, negative = cytotoxic” value is -15.7%. Take `CCNC(=S)NCC`: the “activity change, negative = cytotoxic” value was -4.15%.
